Compound activity (PubChem)
uPA generation: qHTS for Inhibitors of Cell Surface uPA Generation | cell surface uPA generation assay, qHTS | Potency, µM (series often up to 38.3 µM), for the others: at the highest dose activity change, negative = inhibition, actives largely listed as inhibitors | 0.31% of 330,000 active | AID 540303, 2011; active = well fitted inhibition curve with a large enough effect; inconclusive = small, poorly fitted or top-dose-only effect; inactive = no such curve, though single readings can be large or run the other way; tested in mouse RAW 264.7 cells; note: % is set by controls: 0 for no effect and ±100 for the full control effect; nearly all actives have a fitted effect of over 55% in size
Mito fusion yeast: qHTS Assay for Small Molecule Inhibitors of Mitochondrial Division or Activators of Mitochondrial Fusion | AID 485298, 2010 | 0.23% of 320,000 active | Potency, µM (highest dose often 46.1 µM), for inactives: at the highest dose growth rescue (activation), actives largely listed as activators | S. cerevisiae fusion-defective mutant growth rescue, CellTiterGlo 48 h; note: % of control where 0% means no effect; nearly all actives have a fitted effect of over 45% in size
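S. cerevisiae fusion-defective temperature-sensitive mutants (e.g. fzo1-1, mgm1-5) grown 48 h at 37C in YPEG (ethanol/glycerol non-fermentable) medium with 23 nl compound per well; growth rescue read as CellTiterGlo luminescence.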
Gal4-VP16 FLuc: VP16 counterscreen qHTS for inhibitors of ROR gamma transcriptional activity; Drosophila S2 Gal4-VP16 UAS-luciferase, luminescence, 20 h; Potency, µM (highest dose often 53.6 µM), for inactives: top-dose activity, negative = inhibition, hits mostly inhibitors; 3.5% of 310,000 active; AID 2546, 2010;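 note: Gal4-VP16 expression switched on by copper sulfate through the metallothionein promoter; % is set by controls: 0 for no effect and ±100 for the full control effect; nearly all actives have a fitted effect of over 50% in size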
RORgamma inh: qHTS for inhibitors of ROR gamma transcriptional activity; Nuclear receptor ROR-gamma (Mus musculus), P51450; Drosophila S2 Gal4-RORgamma UAS-luciferase reporter, 20 h; 5.4% of 310,000 active; AID 2551, 2010; Potency, µM (titrated, usually from 53.6 µM), inactives show at the top dose activity change, negative = inhibition, hits mostly inhibitors; note: % is set by controls: 0 for no effect and ±100 for the full control effect; nearly all actives have a fitted effect of over 60% in size
Target sequence (P51450 whole entry, looked up, the tested form may be a part): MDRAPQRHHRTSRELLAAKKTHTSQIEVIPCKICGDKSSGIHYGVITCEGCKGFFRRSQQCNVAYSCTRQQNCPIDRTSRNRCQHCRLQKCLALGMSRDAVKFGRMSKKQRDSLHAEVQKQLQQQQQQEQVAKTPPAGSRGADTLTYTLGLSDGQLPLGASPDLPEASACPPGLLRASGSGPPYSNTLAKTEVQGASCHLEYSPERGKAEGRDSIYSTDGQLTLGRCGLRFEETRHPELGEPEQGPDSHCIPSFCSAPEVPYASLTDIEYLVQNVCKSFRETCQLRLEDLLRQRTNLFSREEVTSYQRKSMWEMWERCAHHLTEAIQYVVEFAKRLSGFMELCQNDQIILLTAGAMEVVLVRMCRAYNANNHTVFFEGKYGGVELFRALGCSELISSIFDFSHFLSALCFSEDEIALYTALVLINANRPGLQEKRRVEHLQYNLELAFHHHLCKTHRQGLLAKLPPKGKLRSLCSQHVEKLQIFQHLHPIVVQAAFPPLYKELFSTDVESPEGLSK
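Drosophila S2 cells stably expressing Gal4-DBD/mouse RORγ fusion under metallothionein promoter plus UAS-luciferase; compound 1 h, then 700 uM CuSO4 induction for 20 h at ambient temperature; inhibition read as reduced luminescence.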
a7 integrin act: qHTS for Activators of Integrin-Mediated Alleviation for Muscular Dystrophy; alpha7betagal myoblasts, beta-gal FDG fluorescence, 48 h; Potency, µM (series often up to 38.3 µM), without a hit: at the highest dose activation, usual class: activators; 0.064% of 350,000 active;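 note: 100% = response of the positive control SU9516; nearly all actives have a fitted effect of over 60% in size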
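Alpha7betagal+/- myoblasts (passage 13) were plated 16-24 hr, then exposed to compounds (1:260 dilution of DMSO stock) for 48 hours at 37C. After MPER lysis, β-galactosidase reporter activity was read as FDG fluorescence (ex 480/em 540) after 30 minutes.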
Chronic BCR inh: qHTS Assay to Find Inhibitors of Chronic Active B-Cell Receptor Signaling | ABC-DLBCL IkBa-CBG/CBR reporter, luminescence ratio, 4 h | Potency, µM (titrated, usually from 46.1 µM), inactives show at the highest dose activity change, negative = inhibition, hits mostly inhibitors | 0.05% of 340,000 active; active = well fitted inhibition curve with a large enough effect in the signal ratio, with a control signal flat, not every such curve was filed as active; inconclusive = small, poorly fitted or top-dose-only effect, or effect the other way, or a change in a side signal; the % refers to the signal ratio;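 note: plate controls were basal doxycycline-induced cells for no effect and cells given 10 µM MG132 for full effect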
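Cell line TMD8 (human ABC DLBCL), stably expressing tet-inducible CBG68-IkBa fusion and CBR; IMDM/0.5% FBS; cpd up to 46 uM; dox induction, 4 h, 37C/5% CO2; dual luminescence; green/red ratio; MG132 control.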
* marks the source's active call; other numbers are inactive results; ? = inconclusive; . = no result shown; [ ] = dose if it differs, or a comment. Shown are actives, neighbours in structure and some others; about 5.5% of the full set was active somewhere. Unless noted, calls come from the whole dose curve; as a rule, active = well fitted curve in the direction sought with a large enough effect; inconclusive = small, poorly fitted or top-dose-only effect, or another doubt; inactive = no such curve, though single readings can be large; an effect the other way counts as inactive or inconclusive. Potency is the fitted concentration of half-maximal effect.

SMILES | uPA generation | Mito fusion yeast | Gal4-VP16 FLuc | RORgamma inh | a7 integrin act | Chronic BCR inh
Cc1ccc(-c2csnn2)cc1 | 9.2% | 1.3% | 15.8% | -18.7% | 10µM* | ?
CC(C)(C)c1ccc(OCCNC(=S)NC(=O)c2cccnc2)cc1 | 0.5% | 6.5% | ? | 12.6µM* | 1.4% | 2.5%
Cc1ccc(C)c(NS(=O)(=O)c2cc3c4c(c2)CC(=O)N4CCC3)c1 | -1.0% | 26.1% | 5.4% | 4.9% | 15.8% | 1.5%
COc1c(O)cc(O)cc1O | . | . | 6.9% | 7.5% | . | .
CC(C)C[C@H](NC(=O)c1nc[nH]c1C(=O)N1CCN(C(=O)OC(C)(C)C)CC1)C(=O)OCc1ccccc1 | -10.8% | -4.3% | ? | 8.91µM* | -3.1% | 12.5%
COc1ccc(C/C(C)=N/NC(=S)Nc2ccc(C(C)C)cc2)cc1 | 2.1% | -3.3% | ? | 4.47µM* | -39.1% | -1.5%
Cc1ccc(NC(=O)CN2C(=O)NC(C)(c3ccc(Cl)cc3)C2=O)cc1 (stereo not given) | 4.1% | 3.7% | -8.4% | 40.3% | -20.8% | -15.4%
O=C(/C=C(\O)c1ccccc1)c1ccccc1O | . | . | 4.47µM* | 4.47µM* | . | .
CC[C@H](NC(=O)[C@H](CCCN=C(N)N)NC(=O)[C@H](Cc1c[nH]c2ccccc12)NC(=O)[C@@H](N)CS)C(=O)N[C@@H](CCCN=C(N)N)C(=O)N[C@@H](Cc1ccc(O)cc1)C(N)=O | . | . | -12.8% | 11.5% | . | .
Cc1cccc(/C=N/NC(=O)c2ccc(F)cc2)n1 | -5.7% | -14.0% | ? | 7.08µM* | -33.8% | ?
CCCCCCNC(=O)N[C@H](C(=O)NCCC[C@H]1CN2C(=NC[C@H]2C)N1CCC(c1ccccc1)c1ccccc1)C(C)O (stereo not given in full) | . | -32.2% | ? | -4.2% | . | 17.8µM*
CC(CNC(=O)C1CCN(Cc2cc3ccccc3n2Cc2ccccc2)CC1)c1ccccc1 (stereo not given) | . | . | . | . | . | -0.7%
COc1ccc(Nc2nc(CN3CCOCC3)nc3sc4c(c23)CCC(C)C4)cc1OC (stereo not given) | . | -13.8% | -8.0% | -4.1% | . | ?
C=CCn1c(=O)c(C(=O)NCc2ccc(Cl)cc2)c(O)c2ccccc21 | 11.9% | 0.8% | ? | ? | 18.3% | 4.1%
COCC(C)NC(=S)NCCc1ccc(Cl)cc1Cl (stereo not given) | 1.5% | 0.4% | 3.55µM* | 1µM* | ? | 6.2%
COc1cc(OC)cc(C(=O)NC(=S)NCCc2ccccc2)c1 | . | -1.5% | 0.631µM* | 0.708µM* | -24.6% | ?
O=C1C2C3C=CC(CO)(O3)C2C(=O)N1c1ccc(-c2ccccc2)cc1 (stereo not given) | . | -7.4% | 10µM* | 6.31µM* | . | ?
O=C(N/N=C/c1cc([N+](=O)[O-])ccc1O)c1cccc2cc[nH]c12 | 4.47µM* | 3.3% | 3.55µM* | 1.41µM* | -31.0% | ?
C/C(=N\NC(=O)c1ccn(C)n1)c1cccc(NC(=O)c2ccncc2)c1 | -1.4% | -8.3% | -8.5% | 2.3% | 13.0% | ?
Cc1ccc(NC(=O)c2sc3nc(C)nc(N4CCN(c5ccccn5)CC4)c3c2C)c(C)c1 | 6.0% | -4.2% | -3.5% | 9.9% | 1.5% | 6.4%
Cc1ccc(S(=O)(=O)/N=C2/NC(=O)/C(=C\c3cc(Br)cc(Br)c3O)S2)cc1 | -18.2% | -6.4% | -16.7% | 11.2µM* | -16.2% | ?
Cc1c(C(=O)NC2CCCCC2C)oc2ccccc12 (stereo not given) | 0.4% | 0.0% | 5.62µM* | 11.2µM* | -13.0% | ?
CCc1c(C(=O)Nc2ncn(Cc3cccc(C)c3)n2)csc1C | . | 0.1% | 12.6µM* | 3.98µM* | 14.2% | 0.3%
Cc1cc2c(c(=O)n1Cc1cccnc1)C(Cc1ccccc1)C(C#N)=C(N)O2 (stereo not given) | 3.8% | 3.8% | 14.1µM* | ? | 22.2% | -10.3%
S=C(NCc1ccc(Cl)cc1)Nc1ccccc1 | -0.3% | -5.2% | 3.55µM* | 2.24µM* | 6.6% | -7.3%
SMILES | uPA generation | Mito fusion yeast | Gal4-VP16 FLuc | RORgamma inh | a7 integrin act | Chronic BCR inh
CCOc1cccc(C(=O)NC(=S)Nc2cccc(NC(=O)c3ccccc3Cl)c2)c1 | 4.7% | 7.8% | 0.631µM* | -40.5%[10 µM] | -48.3% | ?
O=C(O)[C@H]1CCCNC1 | . | . | -7.5% | 25.9% | . | .
O=C1CC(c2cccc(Oc3ccccc3)c2)NC(=O)N1 (stereo not given) | -0.6% | 1.8% | 8.3% | 23.4% | -3.1% | -2.8%
Cn1c(Cn2nnc(-c3ccccc3)n2)nnc1SCc1ccccc1Cl | . | 21.9% | 11.2µM* | 6.0% | -28.7% | ?
COc1ccc2nc(C)cc(SCC(=O)NNC(=O)COc3ccc(C)cc3)c2c1 | -1.9% | 2.1% | -21.5% | -16.8% | 10.0% | ?
CCCn1c(C)nc2c(NCCOC)nc(C)nc21 | . | . | -8.8% | -2.5% | . | .
C=C(C)C1Cc2c(C)nn(-c3cccc4cccnc34)c2C1 (stereo not given) | 6.3% | 2.3% | -26.9% | 14.1µM* | -16.9% | ?
CS(=O)(=O)Nc1cccc(-c2ccc3ncnc(Nc4ccc(F)cc4)c3c2)c1 | . | . | -1.3% | ? | . | .
Cc1cc(C)n2[nH]c(=O)c(N=Nc3cccc(C(F)(F)F)c3)c2n1 | -0.4% | 6.3% | ? | 12.6µM* | -5.4% | ?
COc1ccccc1/C=C/C=N/n1c(-c2ccc(Cl)cc2)n[nH]c1=S | -1.5% | -2.4% | -9.6% | -27.7% | 9.6% | ?
Cc1ccsc1/C=N/NC(=O)CSCc1ccc(Cl)cc1 | 9.3% | 8.2% | 10µM* | 11.2µM* | -10.0% | -7.5%
COc1ccc(Cl)cc1NC(=S)NCCSc1ccc(C)cc1 | 0.3% | 5.0% | 5.01µM* | 6.31µM* | -8.4% | ?
COc1ccccc1/C=C/C=N/n1c(-c2ccccc2)n[nH]c1=S | -3.2% | -5.5% | ? | 0.398µM* | 19.7% | ?
Cc1cccc(/C=N/n2c(C3CCCCC3)n[nH]c2=S)c1 | 9.1% | -23.1% | 7.08µM* | 3.16µM* | 12.7% | -1.8%
Cc1cccc(NC(=O)C2CCCN2C(=O)NC2CCCCC2)c1 (stereo not given) | 18.4% | 0.7% | 6.4% | -2.3% | -3.3% | -1.6%
COc1ccccc1N1CCN(C(=O)c2ccc(COc3cccc4c3OC(C)(C)C4)cc2)CC1 | -10.7% | 9.8% | . | . | -36.4% | 8.1%
CC(C)[C@H](NC(=O)c1ccccc1)C(=O)Nc1ccc2c(c1)OCO2 | -21.9% | 2.1% | . | . | -24.9% | 1.1%
COc1ccc(C(C)=O)cc1CSc1nc(Nc2ccc(F)c(F)c2)c2ccccc2n1 | . | . | . | . | . | -26.6%
